In PubChem BioAssay one finds inhibition and activation data, which are given here for three compounds.

A word on the inhibition: it is the drop in the measured response relative to a control, in per cent.

Test [1] deals with TLR4-MyD88 interaction (human), BLA complementation. Nature of the test: disruptors of TLR4 binding to MyD88 – cell-based, HeLa CL3-4, BLA complementation, FRET ratio, confirmation (AID 941;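 active = mean inhibition across three repeat runs above about 25% carried over from the earlier screen, limit read from the data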;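 also: plate controls were DMSO only for no effect and clavulanic acid blocking BLA at full dose for full effect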). To be noted: CCF4 FRET ratio, at 8.4 µM, active compounds read high.
A short description of test [2]: BLA reporter interference in HeLa cells – cell-based, full-length BLA, CCF4 FRET ratio, artefact control for TLR4-MyD88 binding inhibitor project, confirmation (AID 1237;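 active = mean inhibition over three repeats above about 26% taken from the earlier screen, limit read from the data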;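 also: HeLa cells stably expressing beta-lactamase reporter as counterscreen for TLR4-MyD88 inhibitors; 0% = DMSO and 100% = clavulanic acid full inhibition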). To be noted: at 8.4 µM, active compounds read high.
Test [3] addresses Protein-arginine deiminase type-4 (Homo sapiens) (UniProt Q9UM07). Kind of test: protein arginine deiminase 4 blockade, retest – biochemical, fluorescence polarization, confirmation (AID 488796;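 active = mean inhibition across replicates above the hit cutoff set by the earlier primary screen, cut at about 15% in these data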;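 also: inhibitors block active-site labeling by the probe so polarization falls; 0% = PAD4 with probe and DMSO and 100% = probe without PAD4 enzyme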). To be noted: recombinant PAD4, RCA probe fluorescence polarization; at 6.36 µM; active compounds read high. On the technique in general: Polarisation of emitted light reports the rotation of a fluorescent probe.

The nature of test [4]: blockers of IL-6 STAT3 signaling – U3A cells, luciferase, luminescence, confirmation (AID 1265;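 active = inhibition above the hit cutoff computed for the primary STAT3 screen, cut at about 44% in these data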;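 also: 0% = IL-6 plus DMSO and 100% = IL-6 plus nifuroxazide control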). To be noted: IL-6 STAT3 luciferase reporter, at 5.7 µM, active compounds read high, cell line lacks STAT1. On the technique in general: A reporter such as luciferase makes a cellular process visible.
The nature of test [5]: inhibition of TNF-alpha-driven NF-kB transcription – cell-based, HEK293T, luciferase, TNF-alpha stimulus, counter-screen for STAT3 inhibitor project, confirmation (AID 1308;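 active = inhibition above the mean of solvent-only control wells plus 3 SD, cutoff set per campaign, cut at about 13% in these data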;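 also: 0% = TNF-alpha with DMSO and 100% = TNF-alpha with MG high control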). To be noted: HEK293T NF-kB luciferase reporter, TNF-alpha induced; at 5.7 µM; active compounds read high. (In general: The purpose of a counterscreen is to sort out artefacts and off-target activity.)
Test [6] in a line: inhibition of STAT1-driven transcription – cell-based, NIH 3T3, luciferase luminescence, IFN-gamma, counter-screen for STAT3 inhibitor project, confirmation (AID 1317;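 active = inhibition above the mean plus 3 SD of solvent-only control wells, limit set per screening run, cut at about 16% in these data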;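 also: 0% = DMSO with IFN-gamma and 100% = nifuroxazide control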). To be noted: NIH 3T3 STAT1-luciferase reporter, IFN-gamma induced, at 5.7 µM, active compounds read high.
Test [7] can be described thus: suppression of KLF5 promoter-driven luciferase – DLD-1 cells, luminescence, confirmation (AID 1834;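 active = inhibition above a set limit taken from the earlier primary screen, cut at about 63% in these data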;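 also: 0% = DMSO wells and 100% = LY294002 at 200 µM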). To be noted: DLD-1 KLF5 promoter firefly luciferase reporter, at 4 µM, active compounds read high.
Test [8] in a line: IEC-6 intestinal cell killing – luminescence, triplicate, cytotoxicity control for KLF5 inhibitor project (AID 1905; in the data active = inhibition above about 23%;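 also: cells exposed to compounds for 48 hours before viability read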). To be noted: IEC-6 rat intestinal cells, viability luminescence; at 4 µM; active compounds read high.
For test [9], the target named is Nuclear receptor coactivator 3 (Homo sapiens) (UniProt Q9Y6Q9). Nature of the test: NCOA3 GAL4-fusion reporter inhibition – cell-based, luminescence, quadruplicate, confirmation (AID 588792;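 active = mean inhibition over 43.08%, the solvent-only control mean plus 3 SD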;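 also: 0% = DMSO treated cells and 100% = gossypol at 36 µM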). To be noted: HEK293 GAL4-SRC3 luciferase reporter, at 3.6 µM, active compounds read high.
Test [10] relates to transactivating tegument protein VP16 (Human herpesvirus 1), Gal4-VP16 luciferase reporter. Nature of the test: repression of VP16-driven luciferase reporter – cell-based, luminescence, high throughput, counter-screen for SRC3 inhibitor project (AID 588794; in the data active = inhibition above about 30%). To be noted: mammalian cells, at 3.6 µM, active compounds read high.
Test [11] addresses Nuclear receptor coactivator 1 (Homo sapiens) (UniProt Q15788). Kind of test: NCOA1 GAL4-fusion reporter inhibition – cell-based, luminescence, quadruplicate, confirmation (AID 588820;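 active = mean inhibition above 46.68%, the untreated control wells mean plus 3 SD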;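 also: 0% = DMSO wells and 100% = gossypol 36 µM treated wells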). To be noted: HEK293 GAL4-SRC1 luciferase reporter, at 3.6 µM, active compounds read high.
Test [12] in a line: repression of VP16-driven luciferase reporter – cell-based, luminescence, high throughput, counter-screen for SRC1 inhibitor project (AID 588824; in the data active = inhibition above about 25%). To be noted: cell-based VP16 transactivation luciferase luminescence; at 3.6 µM; active compounds read high.
In test [13] the target is Photoreceptor-specific nuclear receptor (Homo sapiens) (UniProt Q9Y5X4). Kind of test: retest of NR2E3-NCOR disrupting agonists – cell-based, luminescence, CHO-S two-hybrid, confirmation (AID 624378;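 active = average inhibition above a cutoff equal to the mean inhibition of all tested compounds plus one SD, cut at about 70% in these data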;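 also: 0% = DMSO in NR2E3 cells and 100% = DMSO in cells lacking NR2E3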). To be noted: CHO-S mammalian two-hybrid NR2E3-NCOR, luciferase luminescence; at 3.98 µM; active compounds read high.
Test [14] can be described thus: nonselective effects on VP16 transactivation – cell-based, luminescence, CHO-S, high throughput, counter-screen for NR2E3 agonist project, confirmation (AID 624379;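 active = mean inhibition above a cutoff equal to the average over all tested compounds plus one standard deviation, cut at about 70% in these data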;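 also: 0% = DMSO with VP16-transfected cells and 100% = DMSO with cells lacking VP16; higher means less reporter light so more repression of VP16 activity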). To be noted: CHO-S GAL4-VP16 luciferase reporter, at 3.98 µM, active compounds read high.
Test [15] is described as follows: StAR promoter reporter inhibitors, counter-screen for LRH-1 inverse agonist project, cell-based, luminescence, high throughput (AID 651611; in the data active = inhibition above about 28%). To be noted: StAR promoter luciferase reporter counterscreen, at 3.6 µM, active compounds read high.
The target in test [16] is Nuclear receptor subfamily 5 group A member 2 (Homo sapiens) (UniProt O00482). Nature of the test: NR5A2 activity suppression in reporter cells – cell-based, luminescence, confirmation (AID 651613; in the data active = inhibition above about 42%;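 also: HEK293T cells co-transfected with LRH-1 and StAR promoter luciferase reporter; 0% = vehicle wells and 100% = parental cells lacking receptor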). To be noted: cell-based LRH-1 luciferase reporter, inverse agonism; at 3.6 µM; active compounds read high.
In test [17] the target is Steroidogenic factor 1 (Homo sapiens) (UniProt Q13285). Kind of test: inverse agonism at SF1 nuclear receptor – cell-based, luminescence, high throughput, counter-screen for LRH-1 inverse agonist project (AID 651614; in the data active = inhibition above about 44%;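 also: cells cotransfected with StAR promoter reporter and SF1 expression vector; 0% = vehicle on cells with receptor and 100% = vehicle on cells lacking receptor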). To be noted: cell-based SF1 luciferase reporter, at 3.6 µM, active compounds read high.
Test [18] in a line: compounds suppressing VP16-driven luciferase signal – cell-based, luminescence, high throughput, counter-screen for LRH-1 inverse agonist project (AID 651615; in the data active = inhibition above about 33%). To be noted: Gal4-VP16 luciferase reporter cells, at 3.6 µM, active compounds read high.
The nature of test [19]: VP16-driven transactivation reporter suppression – cell-based, luminescence, HEK293, counter-screen for COUP-TFII antagonist project (AID 687007; in the data active = inhibition above about 13%). To be noted: HEK293 Gal4-VP16 luciferase reporter, at 8.5 µM, active compounds read high.
The target in test [20] is COUP transcription factor 2 (Homo sapiens) (UniProt P24468). Nature of the test: retest of COUP-TFII reporter suppressors – cell-based, luciferase reporter, HEK293, triplicate, confirmation (AID 687008;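 active = mean inhibition over three repeats above a set limit taken from the earlier primary screen, cut at about 38% in these data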;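 also: 100% = cells given the luciferase reporter alone without the COUP-TF2 vector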). To be noted: HEK293 NGFI-A luciferase reporter, luminescence; at 8.5 µM; active compounds read high.
Test [21] can be described thus: reduced OD of T4-infected AddAB+ E. coli – absorbance, E. coli V3065, T4 phage, triplicate, AddAB inhibitor project, confirmation (AID 488942;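 active = mean inhibition above a set limit taken from the earlier primary screen, cut at about 13% in these data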;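 also: higher means less bacterial growth since AddAB block lets phage replicate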). To be noted: E. coli V3065 expressing H. pylori AddAB, at 11.9 µM, active compounds read high, T4 phage with gene 2 nonsense mutations.
A short description of test [22]: reduced OD of phage-infected RecBCD+ V66 E. coli – absorbance, mutant T4 phage, counter-screen for AddAB inhibitor project (AID 488955;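 active = mean inhibition above the mean of solvent-only control wells plus 3 SD, cut at about 4% in these data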;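 also: optical density read after an 18 h incubation at 37 °C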). To be noted: OD growth, at 11.9 µM, active compounds read high.
The nature of test [23]: bacterial growth inhibitors – absorbance, counter-screen for AddAB inhibitor project, confirmation (AID 488956; in the data active = inhibition above about 25%). To be noted: bacterial viability, absorbance (AddAB counterscreen); at 11.9 µM; active compounds read high.
Test [24] can be described thus: reduced OD of V66 E. coli with T4 gene 2 phage – absorbance, RecBCD inhibitor project, confirmation (AID 651982). To be noted: E. coli V66 + T4 2- phage, growth OD; at 11.9 µM; active compounds read high.
Test [25] is described as follows: bacterial growth inhibition – absorbance, high throughput, counter-screen for RecBCD inhibitor project (AID 651983; in the data active = inhibition above about 20%;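 also: E. coli strain V66 grown with compound alone and no phage infection; 0% = bacteria with DMSO vehicle only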). To be noted: E. coli viability, absorbance (OD) growth; at 11.9 µM; active compounds read high.
Test [26] can be described thus: reduced optical density, T4-challenged addAB+ bacteria – absorbance, E. coli V3065, T4 phage, counter-screen for RecBCD inhibitor project, confirmation (AID 651984;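 active = mean inhibition above the solvent-only control wells' mean plus 3 SD, cut at about 22% in these data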;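 also: higher means less bacterial growth from phage killing when AddAB is blocked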). To be noted: E. coli expressing H. pylori AddAB + T4 phage, OD growth; at 11.9 µM; active compounds read high; gene 2 mutant T4, recBCD-deleted host.
In test [27] the test system is HIV-1 integrase (multimerization). Nature of the test: stimulation of HIV-1 integrase oligomerization – biochemical, TR-FRET, counter-screen for LEDGF/p75 integration inhibitor project (AID 1053131; in the data active = activation above about 8.9%). To be noted: TR-FRET HIV-1 integrase multimerization, at 7.7 µM, active compounds read high.
A short description of test [28]: compounds disturbing TR-FRET signal readout – biochemical, HIV-1 IN multimerization, artefact control for LEDGF/p75-dependent integration inhibitor project, confirmation (AID 1053135;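 active = inhibition above the mean over all tested compounds plus 3 SD, which no compound reached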;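 also: 0% = integrase with antibodies and DMSO and 100% = antibodies without integrase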). To be noted: TR-FRET optical interference counterscreen, at 7.7 µM, active compounds read high.
In test [29] the test system is HIV-1 integrase / human LEDGF/p75 complex. Kind of test: blockers of LEDGF/p75-dependent integrase activity – biochemical, TR-FRET, confirmation (AID 1053136; in the data active = inhibition above about 14%). To be noted: TR-FRET LEDGF/p75-dependent HIV-1 integration, at 3.7 µM, active compounds read high.

Molecules are shown by their SMILES. Values joined by “and” are separate entries in the source; they are usually repeats but may differ in a detail not shown here. Identical values can stand only once. A number with no mark means an inactive call. This is one part of the list. Active and inactive are the calls of the source.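 The calls were made as follows, unless noted: active = mean inhibition over triplicates exceeding the hit threshold derived in the original primary screen (cut at about 11% in these data); inactive = the rest.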

Sequence of Nuclear receptor coactivator 1 (Homo sapiens) (Q15788 whole entry, looked up, the tested form may be a part): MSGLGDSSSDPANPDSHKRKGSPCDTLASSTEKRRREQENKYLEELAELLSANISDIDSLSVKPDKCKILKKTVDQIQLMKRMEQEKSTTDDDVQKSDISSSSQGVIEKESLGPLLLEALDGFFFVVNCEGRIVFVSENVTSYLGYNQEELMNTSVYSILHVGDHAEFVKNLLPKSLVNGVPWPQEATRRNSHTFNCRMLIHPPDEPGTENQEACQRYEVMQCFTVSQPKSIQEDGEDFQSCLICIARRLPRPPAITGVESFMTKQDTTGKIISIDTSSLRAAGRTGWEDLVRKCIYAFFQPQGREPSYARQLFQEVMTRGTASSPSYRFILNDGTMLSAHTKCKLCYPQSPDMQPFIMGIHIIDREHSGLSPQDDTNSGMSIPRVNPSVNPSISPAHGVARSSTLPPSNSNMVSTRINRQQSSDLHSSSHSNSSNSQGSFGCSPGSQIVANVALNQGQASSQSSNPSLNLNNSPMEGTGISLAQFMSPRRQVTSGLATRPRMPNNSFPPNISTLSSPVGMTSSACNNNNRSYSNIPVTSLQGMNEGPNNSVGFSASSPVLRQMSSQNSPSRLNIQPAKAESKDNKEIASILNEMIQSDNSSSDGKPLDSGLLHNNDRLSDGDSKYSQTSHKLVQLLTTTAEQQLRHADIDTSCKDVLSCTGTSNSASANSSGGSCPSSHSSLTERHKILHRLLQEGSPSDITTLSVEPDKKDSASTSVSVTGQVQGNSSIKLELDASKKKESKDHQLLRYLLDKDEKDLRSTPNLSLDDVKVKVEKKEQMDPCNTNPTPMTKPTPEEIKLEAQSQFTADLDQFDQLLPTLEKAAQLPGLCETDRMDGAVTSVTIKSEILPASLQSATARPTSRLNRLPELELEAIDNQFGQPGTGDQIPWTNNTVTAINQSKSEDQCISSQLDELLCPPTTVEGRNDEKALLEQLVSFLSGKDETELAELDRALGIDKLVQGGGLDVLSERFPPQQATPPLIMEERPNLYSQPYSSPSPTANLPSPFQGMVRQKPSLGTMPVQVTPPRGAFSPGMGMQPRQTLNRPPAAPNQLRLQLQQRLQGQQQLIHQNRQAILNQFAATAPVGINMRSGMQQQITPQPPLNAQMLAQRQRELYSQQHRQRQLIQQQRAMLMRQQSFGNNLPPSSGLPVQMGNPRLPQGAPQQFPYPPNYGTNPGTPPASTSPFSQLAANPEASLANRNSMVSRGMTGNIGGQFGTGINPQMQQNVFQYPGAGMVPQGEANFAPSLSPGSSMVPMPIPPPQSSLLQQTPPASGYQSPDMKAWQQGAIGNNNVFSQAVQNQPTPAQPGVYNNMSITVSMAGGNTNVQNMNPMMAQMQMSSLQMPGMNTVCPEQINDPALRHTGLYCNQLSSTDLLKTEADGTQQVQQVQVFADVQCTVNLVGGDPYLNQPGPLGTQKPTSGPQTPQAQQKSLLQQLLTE
Sequence of Steroidogenic factor 1 (Homo sapiens) (Q13285 whole entry, looked up, the tested form may be a part): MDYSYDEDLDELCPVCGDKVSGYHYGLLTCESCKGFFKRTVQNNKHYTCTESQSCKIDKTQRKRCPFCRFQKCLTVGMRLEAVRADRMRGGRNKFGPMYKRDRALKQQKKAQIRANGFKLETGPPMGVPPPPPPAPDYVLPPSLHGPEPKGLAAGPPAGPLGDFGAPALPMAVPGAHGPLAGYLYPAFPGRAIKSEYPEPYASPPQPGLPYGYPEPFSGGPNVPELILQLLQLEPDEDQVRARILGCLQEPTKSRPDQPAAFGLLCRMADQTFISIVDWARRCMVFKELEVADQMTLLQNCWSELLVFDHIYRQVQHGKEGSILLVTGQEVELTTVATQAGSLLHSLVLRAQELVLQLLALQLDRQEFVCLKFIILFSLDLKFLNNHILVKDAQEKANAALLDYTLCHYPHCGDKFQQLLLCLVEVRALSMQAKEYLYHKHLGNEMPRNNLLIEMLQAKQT
Sequence of Nuclear receptor coactivator 3 (Homo sapiens) (Q9Y6Q9 whole entry, looked up, the tested form may be a part): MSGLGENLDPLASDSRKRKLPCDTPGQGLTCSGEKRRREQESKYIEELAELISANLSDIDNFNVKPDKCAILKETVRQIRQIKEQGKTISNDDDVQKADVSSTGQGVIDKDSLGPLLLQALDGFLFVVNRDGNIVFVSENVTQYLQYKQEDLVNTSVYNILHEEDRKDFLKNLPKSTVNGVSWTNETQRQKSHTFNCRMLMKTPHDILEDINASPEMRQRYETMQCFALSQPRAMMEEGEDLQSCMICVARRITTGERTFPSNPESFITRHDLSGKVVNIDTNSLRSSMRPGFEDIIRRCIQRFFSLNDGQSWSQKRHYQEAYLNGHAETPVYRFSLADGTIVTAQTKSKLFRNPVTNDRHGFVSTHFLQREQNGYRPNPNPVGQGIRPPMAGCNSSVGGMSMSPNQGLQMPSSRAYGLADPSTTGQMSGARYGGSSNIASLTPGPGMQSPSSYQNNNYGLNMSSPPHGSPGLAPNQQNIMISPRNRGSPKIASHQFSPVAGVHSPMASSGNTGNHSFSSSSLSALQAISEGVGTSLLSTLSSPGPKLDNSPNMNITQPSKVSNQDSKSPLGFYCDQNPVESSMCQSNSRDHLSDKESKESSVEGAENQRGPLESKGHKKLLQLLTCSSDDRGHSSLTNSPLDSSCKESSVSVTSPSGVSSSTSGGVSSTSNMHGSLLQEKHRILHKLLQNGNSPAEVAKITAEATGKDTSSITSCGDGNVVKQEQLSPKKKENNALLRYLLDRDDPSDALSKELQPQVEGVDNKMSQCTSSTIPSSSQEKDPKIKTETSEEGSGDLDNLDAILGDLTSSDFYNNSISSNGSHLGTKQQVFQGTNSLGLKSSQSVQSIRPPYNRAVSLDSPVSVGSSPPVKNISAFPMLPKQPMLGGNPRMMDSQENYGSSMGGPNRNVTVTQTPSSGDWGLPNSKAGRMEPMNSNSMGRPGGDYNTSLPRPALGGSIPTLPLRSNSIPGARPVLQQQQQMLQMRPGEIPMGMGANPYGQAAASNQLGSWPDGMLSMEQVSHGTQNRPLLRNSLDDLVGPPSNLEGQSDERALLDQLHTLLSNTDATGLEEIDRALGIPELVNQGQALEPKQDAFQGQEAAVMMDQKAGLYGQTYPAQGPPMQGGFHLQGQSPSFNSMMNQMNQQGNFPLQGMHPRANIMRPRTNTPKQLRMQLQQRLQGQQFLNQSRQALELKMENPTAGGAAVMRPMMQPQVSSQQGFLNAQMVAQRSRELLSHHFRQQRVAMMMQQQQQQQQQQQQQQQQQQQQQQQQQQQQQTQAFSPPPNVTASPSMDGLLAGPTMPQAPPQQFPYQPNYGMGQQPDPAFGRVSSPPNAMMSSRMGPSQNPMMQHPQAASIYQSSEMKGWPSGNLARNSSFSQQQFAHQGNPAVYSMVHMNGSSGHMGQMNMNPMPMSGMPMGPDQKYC
Sequence of Protein-arginine deiminase type-4 (Homo sapiens) (Q9UM07 whole entry, looked up): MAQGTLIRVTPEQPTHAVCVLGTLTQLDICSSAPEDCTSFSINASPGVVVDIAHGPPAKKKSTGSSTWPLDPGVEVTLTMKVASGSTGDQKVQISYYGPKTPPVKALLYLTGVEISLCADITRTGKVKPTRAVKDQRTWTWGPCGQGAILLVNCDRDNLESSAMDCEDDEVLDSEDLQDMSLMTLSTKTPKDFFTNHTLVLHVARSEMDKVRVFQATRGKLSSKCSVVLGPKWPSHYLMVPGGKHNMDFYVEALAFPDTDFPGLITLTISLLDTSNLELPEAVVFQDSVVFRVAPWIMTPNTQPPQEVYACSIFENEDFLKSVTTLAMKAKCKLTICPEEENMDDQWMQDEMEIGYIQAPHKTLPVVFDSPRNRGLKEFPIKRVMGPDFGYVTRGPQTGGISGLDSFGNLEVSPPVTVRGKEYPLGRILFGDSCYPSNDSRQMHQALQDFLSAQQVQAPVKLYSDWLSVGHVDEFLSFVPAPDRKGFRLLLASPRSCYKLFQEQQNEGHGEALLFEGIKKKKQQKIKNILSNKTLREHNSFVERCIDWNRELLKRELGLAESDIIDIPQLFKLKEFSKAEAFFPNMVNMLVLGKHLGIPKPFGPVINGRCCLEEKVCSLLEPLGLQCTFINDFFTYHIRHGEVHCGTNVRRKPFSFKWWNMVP
Sequence of COUP transcription factor 2 (Homo sapiens) (P24468 whole entry, looked up): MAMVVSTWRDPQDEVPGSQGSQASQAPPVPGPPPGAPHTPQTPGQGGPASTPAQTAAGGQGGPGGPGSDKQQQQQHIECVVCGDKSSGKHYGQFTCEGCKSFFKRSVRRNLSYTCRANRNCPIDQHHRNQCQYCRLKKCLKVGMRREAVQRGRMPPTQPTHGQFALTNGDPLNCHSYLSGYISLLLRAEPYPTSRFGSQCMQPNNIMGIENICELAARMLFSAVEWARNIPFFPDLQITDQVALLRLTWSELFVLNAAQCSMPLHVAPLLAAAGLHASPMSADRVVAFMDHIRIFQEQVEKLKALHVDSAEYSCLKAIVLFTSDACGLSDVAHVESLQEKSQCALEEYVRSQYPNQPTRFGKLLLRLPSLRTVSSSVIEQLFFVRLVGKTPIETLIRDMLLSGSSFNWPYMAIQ
Sequence of Nuclear receptor subfamily 5 group A member 2 (Homo sapiens) (O00482 whole entry, looked up): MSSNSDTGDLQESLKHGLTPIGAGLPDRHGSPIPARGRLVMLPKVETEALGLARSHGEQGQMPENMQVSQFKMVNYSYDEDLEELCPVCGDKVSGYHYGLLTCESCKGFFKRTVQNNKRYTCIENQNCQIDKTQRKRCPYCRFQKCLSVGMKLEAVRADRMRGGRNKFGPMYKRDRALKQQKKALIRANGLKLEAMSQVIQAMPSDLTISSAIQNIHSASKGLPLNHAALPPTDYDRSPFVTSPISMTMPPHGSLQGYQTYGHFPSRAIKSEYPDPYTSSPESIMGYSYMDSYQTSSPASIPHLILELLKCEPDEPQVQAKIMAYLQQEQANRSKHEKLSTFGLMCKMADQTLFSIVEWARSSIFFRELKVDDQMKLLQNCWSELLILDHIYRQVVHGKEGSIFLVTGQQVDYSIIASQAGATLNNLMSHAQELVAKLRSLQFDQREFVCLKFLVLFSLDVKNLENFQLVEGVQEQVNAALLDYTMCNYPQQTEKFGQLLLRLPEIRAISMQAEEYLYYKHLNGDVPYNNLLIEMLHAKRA

Regarding `Cc1nc(Cl)c2oc3ccccc3c2n1`, the inhibition was 39% (active) in [1], 20.8% in test [2] and 7.72% in [3].

Regarding `CCCCCCCCn1c2c(c(=N)c3c1CCC3)CCCC2`, the inhibition in test [1] is 23.3%; in test [2], 27.8% (active); in test [4] it was 86.6% (active); in [5] it was 43.9% (active); in [6], 28.9% (active); in [7], 115% (active). Also, the inhibition in test [8] is 23.5% (active); in test [9] it was 85.1% (active); in [10], 87.4% (active); in test [11] it was 66.6% (active); in test [12], 87.6% (active); in test [13] it was 99.3% (active). Further, the inhibition in test [14] is 91.4% (active); in [15], 78.1% (active); in [16], 110% (active); in test [17] it was 96.5% (active); in test [18], 96.8% (active); in test [19], 32.1% (active). Besides, in test [20], the inhibition is 87.4% (active).

As for `CO/N=C(\C(=O)N[C@@H]1C(=O)N2C(C(=O)O)=C(COC(C)=O)CS[C@H]12)c1csc(N)n1` (stereo in doubt), the inhibition was 99.2% (active) and 97% (active) in [21]; 99.5% (active) and 97.6% (active) in test [22]; 99.6% (active) and 98.1% (active) in test [23]; 100% (active) and 96.2% (active) and 102% (active) in [24]; 102% (active) and 97.1% (active) and 103% (active) in test [25]; 102% (active) and 96.3% (active) in test [26]. Besides, the inhibition in test [28] was -1.28%; in test [29] it was 42.8% (active). In addition, the activation in test [27] was 0.25%.
